Assay results as given in PubChem BioAssay (NCATS).
Values joined by “and” are separate entries in the source; they are usually repeats but may differ in a detail not shown here. Equal values may be shown once. Results filed as inconclusive are left out. A number with no mark means an inactive call. Active and inactive are the calls of the source. Calls follow the shape of the dose curve; as a rule, active = well fitted inhibition curve with a large enough effect; inconclusive = small, poorly fitted or top-dose-only effect; inactive = no such curve, though single readings can be large or run the other way.

Molecular target: Cytochrome P450 3A4 (Homo sapiens) (UniProt P08684)
Assay: qHTS Assay for Inhibitors and Substrates of Cytochrome P450 3A4 (AID 884); also: nearly all actives have a fitted effect of over 50% in size
Settings: recombinant CYP3A4, Luciferin-PPXE luminescence; series mostly up to 57.1 µM
Procedure: NIH Molecular Libraries Screening Centers Network [MLSCN]
NIH Chemical Genomics Center [NCGC]
The P450 gene superfamily is involved in the metabolism and clearance of xenobiotics. This assay used human CYP3A4 to measure the dealkylation of luciferin-6' phenylpiperazinylyl (Luciferin-PPXE; […]) to luciferin. The luciferin is then measured by luminescence after the addition of a luciferase detection reagent. Luciferin-PPXE concentration in the assay was equal to its KM for CYP3A4. Inhibitors and some substrates limit the production of luciferin, and decrease measured luminescence.
NCGC Assay Protocol Summary:
Two uL of enzyme and substrate mix (final concentrations: 20nM CYP3A4, 25uM Luciferin-PPXE, 200mM KPO4) were dispensed into a white, solid bottom 1536-well microtiter plate. 23nL of compound was transferred by a pin tool. The plate was incubated at RT for 10 min. Two uL of an NADPH regeneration solution (Promega supplied reagent) was dispensed and the reaction was allowed to continue for 60 min at RT. Then the reaction was stopped by reconstituted luciferin detection buffer. After another 20 min of incubation the plate was read on the ViewLux (Perkin Elmer) at 60 sec exposure and 2x2 binning. This protocol was carried out with Promega-Glo reagents and further information can be found at http://www.promega.com/tbs/tb325/tb325.pdf. Data were normalized to the to AC100 inhibition (57 uM ketoconazole).
Keywords: P450, CYP3A4, Luciferase, MLSMR, MLSCN, NIH Roadmap, qHTS, NCGC
% is scaled to controls: 0 for no effect and ±100 for the full control effect; potency is read from the fitted curve at half-maximal effect.

Chain of Cytochrome P450 3A4 (Homo sapiens) (P08684 whole entry, looked up): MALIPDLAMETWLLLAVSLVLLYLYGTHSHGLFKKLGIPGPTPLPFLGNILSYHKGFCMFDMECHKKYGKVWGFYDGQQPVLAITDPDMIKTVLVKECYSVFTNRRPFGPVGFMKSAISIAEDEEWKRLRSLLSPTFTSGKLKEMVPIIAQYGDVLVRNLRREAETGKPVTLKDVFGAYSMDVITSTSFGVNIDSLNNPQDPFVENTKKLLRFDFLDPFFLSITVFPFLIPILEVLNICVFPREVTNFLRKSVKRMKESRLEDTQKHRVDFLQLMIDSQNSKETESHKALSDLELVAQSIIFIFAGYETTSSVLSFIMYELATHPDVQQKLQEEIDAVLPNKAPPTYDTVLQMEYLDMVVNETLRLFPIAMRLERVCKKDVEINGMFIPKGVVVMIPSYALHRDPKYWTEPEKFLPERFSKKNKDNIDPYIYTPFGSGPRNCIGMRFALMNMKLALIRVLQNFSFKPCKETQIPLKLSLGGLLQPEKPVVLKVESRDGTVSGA

SMILES	Potency	activity change, negative = inhibition
COCCn1c(=O)c(-c2cc(F)cc(F)c2)nc2cnc(Oc3ccc(OC)cc3)nc21	3.16 µM (active)	
O=C(Nc1cccc2ccccc12)c1ccccc1	3.16 µM (active)	
S=C(S)NCCCn1ccnc1	1.58 µM (active)	
CC(=O)OC1CC(C)OC(C)O1 (stereo not given)	inactive	
CC(C)CO[C@H](c1ccc2c(c1)OCO2)[C@H](C)Br	3.16 µM (active)	
CN(C)C[C@H]1CCC2=C(C1=O)C(c1ccc(Cl)c(Cl)c1)C1=C(CC[C@H](CN(C)C)C1=O)O2	0.398 µM (active)	
CCC(Cl)CC(Cl)C(Cl)C(Cl)C(Cl)C(C)Cl (stereo not given)	inactive	
CC(C)(C)C(=O)C1C(=O)c2ccccc2C1=O	inactive	
COCCn1c(=O)c(-c2cccs2)nc2cnc(Oc3ccc(OC)cc3)nc21	0.794 µM (active)	
CN[C@@H](c1ccncc1)[C@@H](NC)c1ccncc1	5.01 µM (active)	
COc1cc2nc(N3CCN(C(=O)OCc4ccccc4)[C@H](C(=O)NC(C)(C)C)C3)nc(N)c2cc1OC	3.98 µM (active)	
CC(C)S	inactive	
N=C1C=CC(=C(c2ccc(N)cc2)c2ccc(N)cc2)C=C1	12.6 µM (active) and 3.16 µM (active)	
CCCCCCCCOc1ccc(C(=O)O)cc1	inactive	
O=c1c(-c2ccccc2)nc2cnc(Oc3ccccc3)nc2n1C1CC1	inactive	
OCC(CBr)(CBr)CBr	inactive	
CN(C)CCCN1c2ccccc2Sc2cnccc21	1.58 µM (active)	
c1ccc(CSCc2ccccc2)cc1	inactive	
NC(=O)c1ccc([N+](=O)[O-])cc1	inactive	
O=C1c2ccccc2N[C@H](c2cc(Cl)cc(Cl)c2O)N1CCc1ccccn1	0.794 µM (active)	

SMILES	Potency	activity change, negative = inhibition
C[C@@H](CN1CCC(Cc2ccccc2)CC1)[C@H](O)c1ccc(O)cc1	inactive	
C=CC(=O)CC	inactive	
Cc1ccccc1N1CCN(S(=O)(=O)C[C@@]23CC[C@H](C[C@H]2NC(=O)[C@@H](N)CCS(C)(=O)=O)C3(C)C)CC1	3.16 µM (active)	
N#CNC(N)=Nc1ccc(Cl)cc1		-49.7% [at 11.4 µM]
COc1ccc(C(=O)N/N=C2/C(=O)c3c(C)cc(C)cc3CC2(C)C)cc1	3.16 µM (active)	
O=c1c(CCc2ccccc2)nc2cnc(Oc3cccc(Cl)c3)nc2n1C[C@H]1CCCO1	0.501 µM (active)	
CCCCC(CC)COC(=O)COc1ccc(Cl)cc1Cl (stereo not given)	inactive	
Cn1ncc2c(NCCc3ccccc3)nc(Cl)nc21	2 µM (active)	
O=C1c2ccccc2C(O)(O)[C@@]1(O)[C@]1(O)C(=O)c2ccccc2C1(O)O		11.5% [at 11.4 µM]
CN1CCc2ccccc2[C@@H]1Cc1ccccc1NC(=O)c1sc2ccccc2c1Cl	1.58 µM (active)	
Clc1nc2ccccc2nc1Cl	inactive	
COc1ccc([N+](=O)[O-])cc1N	inactive	
NNC(=O)CCSc1ccccc1	3.98 µM (active)	
O=c1[nH]c(SCc2c(Cl)c(Cl)c(Cl)c(Cl)c2Cl)nc(=S)[nH]1	3.16 µM (active)	
CSc1nc(N)c2ncn([C@@H]3O[C@@H](COP(=O)(O)OP(=O)(O)OP(=O)(O)O)[C@@H](O)[C@H]3O)c2n1	inactive	
Nc1ccc(N(S(=O)(=O)c2ccccc2)S(=O)(=O)c2ccccc2)c(Cl)c1	0.0316 µM (active)	
CC(=O)OC(C(=O)c1ccccc1)c1ccccc1 (stereo not given)	inactive	
Cc1cnc(CNc2nc(-c3cccnc3)nc3ccccc23)cn1	3.98 µM (active)	
CN(CCc1ccccn1)c1ccc2c(c1)C(=O)c1ccccc1-2	3.16 µM (active)	
COc1ccccc1-c1ccc2ncnc(NCc3cccnc3)c2c1	0.631 µM (active)	
